Source: PubChem (National Center for Advancing Translational Sciences (NCATS))
Sm TGR block = inhibitors of Schistosoma mansoni thioredoxin glutathione reductase; purified TGR, DTNB reduction, TNB absorbance 405 nm; 360,000 compounds, 3% hits; Q962Y6; Potency, µM (titrated, usually from 114 µM), for inactives: at the highest dose activity change, negative = inhibition, hits mostly inhibitors; also: % is scaled to controls: 0 for no effect and ±100 for the full control effect; nearly all actives have a fitted effect of over 60% in size
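TGR 20 nM + NADPH 100 uM (dispensed conc.), cpd preinc 15 min RT; start with NADPH (500 uM addition) then DTNB (15 mM addition). Kinetic TNB absorbance, 405 nm filter. Four-parameter Hill fit across titration.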
Pf growth 96h = inhibits malaria parasite growth, 96 h | P. falciparum luciferase reporter growth, 96 h | Potency, µM (top dose mostly 28.7 µM), for inactives: at the highest dose activity change, negative = inhibition, usual class: inhibitors | 320,000 compounds, 6.9% hits | AID 504834; also: % is scaled to controls: 0 for no effect and ±100 for the full control effect
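Delayed-death screen, second-generation endpoint: infected erythrocytes, 2% hematocrit, 0.05% parasitemia final; 96 hours at 37 C, 5% CO2; luciferase detection reagent; luminescence decrease equals reduced growth.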
Pf growth 48h = P. falciparum growth inhibition at 48 hours (one generation); 310,000 compounds, 5.9% hits; P. falciparum luciferase growth in erythrocytes, 48 h; Potency, µM (highest dose often 28.7 µM), inactives show top-dose activity change, negative = inhibition, actives largely listed as inhibitors; AID 504832; also: % is scaled to controls: 0 for no effect and ±100 for the full control effect
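In quantitative HTS format, infected erythrocytes bearing luciferase-reporter parasites were treated for a single generation at 37 C. Luminescence after adding detection reagent served as the growth measure.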
SARS PLpro yeast = SARS-CoV PLP inhibition in yeast | Potency, µM (series often up to 32.9 µM), without a hit: top-dose activity, positive = growth rescue, usual class: activators | 330,000 compounds, 0.19% hits | AID 485353 | S. cerevisiae expressing SARS-CoV PLpro, growth rescue; calls by dose curve; also: 0% is about no effect; nearly all actives have a fitted effect of over 55% in size
An asterisk follows results filed as active. Sampled rows, rich in hits. Any-hit rate of the full collection: about 12%. Unless noted, calls follow the shape of the dose curve; as a rule, active = well fitted curve in the direction sought with a large enough effect; inconclusive = small, poorly fitted or top-dose-only effect, or another doubt; inactive = no such curve, though single readings can be large; an effect the other way counts as inactive or inconclusive. Potency is read from the fitted curve at half-maximal effect.

`O=C(CSc1ccc(Cl)cc1)N/N=C/c1ccc([N+](=O)[O-])o1` gave Sm TGR block 5.6µM*, Pf growth 96h inconclusive, Pf growth 48h inconclusive and SARS PLpro yeast 4%.
O=C(Nc1cc(-c2nc3cc(Cl)ccc3o2)ccc1Cl)c1cc2ccccc2o1 was read as Sm TGR block 4%.
For CC1CCc2c(sc(NC(=O)c3ccccc3)c2C(=O)Nc2ccccc2)C1 (stereo not drawn) the results were Sm TGR block 2%.
For CCN(CC)S(=O)(=O)c1ccc2oc(C(=O)N3CCOCC3)c(C)c2c1 the results were Sm TGR block 7%, Pf growth 96h inconclusive, Pf growth 48h -29% and SARS PLpro yeast -1%.
Screening C[C@H]1C[C@@H](C)C(=O)[C@@H]([C@H](O)CC2CC(=O)NC(=O)C2)C1 returned Sm TGR block 6%, Pf growth 96h inconclusive, Pf growth 48h 0.033µM* and SARS PLpro yeast -7%.
Screening COc1ccccc1CNC(=O)Cc1csc(NC(=O)Nc2ccccc2OC)n1 returned Sm TGR block 7%, Pf growth 96h 13µM*, Pf growth 48h inconclusive and SARS PLpro yeast -2%.
For Cc1ccc(-c2nc3ncccn3c2Nc2ccc3c(c2)OCCO3)cc1 the results were Sm TGR block -15%, Pf growth 96h 12µM* and SARS PLpro yeast 0%.
For CCOC(=O)C1=C(C)NC(=O)NC1c1ccc([N+](=O)[O-])o1 (stereo not drawn) the results were Sm TGR block 40µM*, Pf growth 96h 25%, Pf growth 48h 12% and SARS PLpro yeast 1%.
CN(Cc1cn(C)nc1-c1cccc(Cl)c1)CC1CCCCO1 (stereo not drawn) was read as Sm TGR block -2%, Pf growth 96h 10µM*, Pf growth 48h 6% and SARS PLpro yeast 1%.
Cc1ccc[n+](CC(=O)c2ccc(Br)cc2)c1 was read as Sm TGR block 5%, Pf growth 96h -24%, Pf growth 48h 1% and SARS PLpro yeast 1%.
CCN(C(=O)CSc1nnc(-c2cc(OC)c(OC)c(OC)c2)o1)c1ccccc1 was read as Sm TGR block 20µM*.
`C(=N\c1nc2ccccc2[nH]1)/c1cccs1` gave Sm TGR block 1%, Pf growth 96h 10µM*, Pf growth 48h 29% and SARS PLpro yeast 0%.
For CCOC(=O)C1=C(C)NC(=O)NC1c1ccc(-c2ccccc2F)o1 (stereo not drawn) the results were Sm TGR block inconclusive, Pf growth 96h -17%, Pf growth 48h -14% and SARS PLpro yeast 1%.
`C(=N\Nc1nc2ccccc2[nH]1)/c1cccc2cccnc12` gave Sm TGR block -4%, Pf growth 96h 1.7µM*, Pf growth 48h 1.7µM* and SARS PLpro yeast -4%.
For CCN1CCN(Cc2ccc(NC(=O)c3cc(NC(=O)N4CCNC4=O)cc(OC)c3)cc2C(F)(F)F)CC1 the results were Sm TGR block 3%, Pf growth 96h 4.1µM*, Pf growth 48h 5.2µM* and SARS PLpro yeast 1%.
`COc1ccc(Nc2nc(N)nc(CSc3nccc(C)n3)n2)cc1` gave Sm TGR block 8%, Pf growth 96h 5.2µM*, Pf growth 48h 16% and SARS PLpro yeast 1%.
Screening Cn1c(CNC(=O)C(Cc2ccccc2)NC(=O)c2cccc(F)c2)cc(=O)n(C)c1=O (stereo not drawn) returned Sm TGR block -3%, Pf growth 96h 64%, Pf growth 48h -9% and SARS PLpro yeast 2%.
`COc1ccc(NC(=O)C2CCN(S(=O)(=O)c3ccc4c(c3)NC(=O)CO4)CC2)cc1` gave Sm TGR block 2%, Pf growth 96h -1%, Pf growth 48h inconclusive and SARS PLpro yeast -6%.
C/C=C(\C)C(=O)N[C@@H](c1ccccc1)[C@@H](O)C(=O)O[C@H]1C[C@@]2(O)[C@@H](OC(=O)c3ccccc3)C3[C@](C)(C(=O)[C@H](OC(C)=O)C(=C1C)C2(C)C)[C@H](O)C[C@H]1OC[C@@]31OC(C)=O (stereo partly drawn) was read as Sm TGR block -9%, Pf growth 96h inconclusive, Pf growth 48h inconclusive and SARS PLpro yeast -7%.
For COc1cc(OC)c(N(C)C(=O)c2sc3nc4n(c(=O)c3c2C)CCCC4)cc1Cl the results were Sm TGR block 32µM*.
`COc1ccc(CCNC(=O)CSc2nc(O)c(CCC(C)C)c(=O)[nH]2)cc1OC` gave Sm TGR block 0%, Pf growth 96h inconclusive, Pf growth 48h -4% and SARS PLpro yeast -10%.
`COc1ccc(OC)c(NC(=O)COCc2cc(-c3ccc(F)cc3)on2)c1` gave Sm TGR block 29%.
`COc1cccc2[nH]c3c(N4CCCC(C)C4)ncnc3c12` (stereo not drawn) gave Sm TGR block 14%, Pf growth 96h inconclusive, Pf growth 48h inconclusive and SARS PLpro yeast -6%.
`O=C(Nc1ccccc1Cl)OC1CN2CCC1CC2` (stereo not drawn) gave Sm TGR block 5%, Pf growth 96h 14%, Pf growth 48h inconclusive and SARS PLpro yeast -1%.
O=C(O[C@@H]1Cc2c(O)cc(O)cc2O[C@@H]1c1cc(O)c(O)c(O)c1)c1cc(O)c(O)c(O)c1 was read as Sm TGR block 11µM* and SARS PLpro yeast inconclusive.
Cc1ccc(S(=O)(=O)Nc2ccccc2CNc2ccc(Br)cn2)cc1 was read as Sm TGR block 9%, Pf growth 96h 10%, Pf growth 48h 12µM* and SARS PLpro yeast -18%.
For CC1(C)S[C@@H]2[C@H](NC(=O)COc3ccccc3)C(=O)N2C1C(=O)OCc1cc2ccccc2n1S(=O)(=O)c1ccccc1 (stereo partly drawn) the results were Sm TGR block -14%, Pf growth 96h 13µM*, Pf growth 48h -16% and SARS PLpro yeast 7%.
COc1cccc(-c2n[nH]c(=S)n2Cc2ccco2)c1 was read as Sm TGR block 35µM*, Pf growth 96h 54%, Pf growth 48h 3% and SARS PLpro yeast -1%.
Cc1cc2c(C(C)C)c(O)c(O)c(C=O)c2c(O)c1-c1c(C)cc2c(C(C)C)c(O)c(O)c(C=O)c2c1O was read as Sm TGR block 50µM*, Pf growth 96h 5.2µM*, Pf growth 48h 13µM* and SARS PLpro yeast 10µM*.
For Cc1ccc[n+](CC(=O)c2ccccc2)c1 the results were Sm TGR block -12%, Pf growth 96h -10%, Pf growth 48h 18% and SARS PLpro yeast 2%.
CCOCCCNC(=O)c1ccc2c(c1)N=C(CC)c1cc(Br)ccc1S2 was read as Sm TGR block -1%, Pf growth 96h inconclusive, Pf growth 48h 4.1µM* and SARS PLpro yeast -3%.
C/C(CC(=O)Nc1ccc2c(c1)OCCO2)=N\NC(=O)COc1ccc(C)cc1Br was read as Sm TGR block -3%, Pf growth 96h 19%, Pf growth 48h 7% and SARS PLpro yeast -3%.
For COc1ccc(S(=O)(=O)NCC(=O)NCc2cc(=O)n(C)c(=O)n2C)cc1C the results were Sm TGR block -5%, Pf growth 96h inconclusive, Pf growth 48h inconclusive and SARS PLpro yeast -3%.
`O=C(COc1ccc(S(=O)(=O)N2CCOCC2)cc1)NCCN1CCOCC1` gave Sm TGR block 6%, Pf growth 96h 243%, Pf growth 48h 0% and SARS PLpro yeast 4%.
